PubChem BioAssay (Tox21)
Records with an inconclusive call do not appear. Entries that show only a call come without a potency. Activity calls are given as the source filed them. The call rests on the fitted dose curve; in most records, active means well fitted inhibition curve with a large enough effect in the signal ratio in the repeat runs (not every such curve was filed as active); inconclusive means weak or mixed curves; inactive means flat fitted curve, though single readings scatter; the % refers to the signal ratio. Where a SMILES comes first, the peptide text is derived from it.

These compounds were tested against Progesterone receptor (Homo sapiens) (UniProt P06401) (assay: qHTS assay to identify small molecule antagonists of the progesterone receptor (PR) signaling pathway (AID 1346795)). Conditions: PR-UAS-bla HEK293T, beta-lactamase FRET ratio, 16 h; series mostly up to 92.4 µM.
Description: National Center for Advancing Translational Sciences [NCATS]
NIH Chemical Genomics Center [NCGC]
U.S. Environmental Protection Agency [EPA]
National Institutes of Environmental Health Sciences [NIEHS]
National Toxicology Program [NTP]
U.S. Food and Drug Administration [FDA]
Progesterone receptor (PR), a nuclear hormone receptor, plays an important role in development, metabolic homeostasis and reproduction. […] Endocrine disrupting chemicals (EDCs) and their interactions with steroid hormone receptors like PR causes disruption of normal endocrine function. To identify the compounds that inhibit PR signaling, a PR-UAS-bla GripTite cell line i.e. PR-UAS-bla HEK293T (Invitrogen, Carlsbad, CA, USA) containing a beta-lactamase reporter gene under the control of an Upstream Activator Sequence (UAS) was used to screen Tox21 10K compound library.
Tox21 Assay Protocol Summary:
PR-UAS-bla HEK293T cells were dispensed at 3,000 cells/4 uL of assay medium containing 2% charcoal stripped FBS per well into black wall/clear-bottom 1536-well plates using a Multidrop Combi (ThermoFisher Scientific, Waltham, MA) dispenser. After the assay plates were incubated at a 37C and 5% CO2 for 6 hr, 23 nL of compounds dissolved in DMSO, positive controls or DMSO only was transferred to the assay plate by a Pintool station (Kalypsys, San Diego, CA), followed by addition of 1 uL (1nM as final concentration) of Promegestone (R5020) in assay medium using a BioRAPTR FRD (Flying Reagent Dispenser, Aurora Discovery, San Diego, CA). The plates were incubated at 37C and 5% CO2 for 16 hr. Then 1 uL of LiveBLAzer B/G FRET substrate was added using a FRD. After the plates were incubated at room temperature for 2 hours, fluorescence intensity was measured by an Envision plate reader (PerkinElmer, Shelton, CT).
Potency means the concentration at half of the fitted maximal effect.

Progesterone receptor (Homo sapiens), sequence (P06401 whole entry, looked up): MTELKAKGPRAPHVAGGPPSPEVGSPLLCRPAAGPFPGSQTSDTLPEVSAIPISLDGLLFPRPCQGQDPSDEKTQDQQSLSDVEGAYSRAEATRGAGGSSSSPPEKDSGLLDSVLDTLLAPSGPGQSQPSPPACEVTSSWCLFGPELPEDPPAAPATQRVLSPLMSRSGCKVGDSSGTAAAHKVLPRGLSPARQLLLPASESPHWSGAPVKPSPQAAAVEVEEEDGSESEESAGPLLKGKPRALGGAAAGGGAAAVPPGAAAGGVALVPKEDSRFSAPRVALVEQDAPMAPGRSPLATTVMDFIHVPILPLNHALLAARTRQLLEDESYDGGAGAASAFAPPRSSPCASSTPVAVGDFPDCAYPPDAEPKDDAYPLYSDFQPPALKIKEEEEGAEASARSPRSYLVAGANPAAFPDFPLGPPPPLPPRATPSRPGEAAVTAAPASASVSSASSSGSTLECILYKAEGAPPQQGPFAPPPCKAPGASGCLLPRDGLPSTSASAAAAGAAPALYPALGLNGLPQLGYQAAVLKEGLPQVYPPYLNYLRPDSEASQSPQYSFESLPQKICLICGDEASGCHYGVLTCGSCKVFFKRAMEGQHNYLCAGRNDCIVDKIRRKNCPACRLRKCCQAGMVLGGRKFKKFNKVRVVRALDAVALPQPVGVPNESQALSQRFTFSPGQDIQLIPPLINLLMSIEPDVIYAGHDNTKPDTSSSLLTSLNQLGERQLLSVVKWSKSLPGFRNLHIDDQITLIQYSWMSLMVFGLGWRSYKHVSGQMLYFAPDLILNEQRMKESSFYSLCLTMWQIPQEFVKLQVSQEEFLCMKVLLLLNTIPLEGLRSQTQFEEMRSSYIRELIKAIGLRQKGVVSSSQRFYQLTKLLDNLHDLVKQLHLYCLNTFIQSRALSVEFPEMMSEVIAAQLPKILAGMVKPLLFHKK

Row | Structure (SMILES) | Potency | activity change, negative = inhibition
1 | CC(N)CCCC(C)(C)O (stereo not given) | inactive | –
2 | CC(C)Nc1ccccc1 | inactive | –
3 | CCCCOC(=O)C(C)O (stereo not given) | inactive | –
4 | COc1ccc(CCO)cc1 | inactive | –
5 | CC1=C(O)C(=O)C(C)O1 (stereo not given) | inactive | –
6 | COc1cc(/C=C/C(N)=O)cc(OC)c1OC | inactive | –
7 | CCCCCC/C=C/C(=O)OC | inactive | –
8 | O=[N+]([O-])c1c(Cl)cc(Cl)cc1Cl | inactive | –
9 | c1ccc(B(c2ccccc2)c2ccccc2)cc1 | 54.4 µM (active) | –
10 | CC(=O)N[C@@H](CO)C(=O)N[C@@H](CC(=O)O)C(=O)N[C@@H](CCCCN)C(=O)N1CCC[C@H]1C(=O)O (Ac-SDKP-OH) | inactive | –
11 | CC(C)Cn1cnc2c1c(=O)n(C)c(=O)n2C | inactive | –
12 | CC(=O)O[Si](C)(OC(C)=O)OC(C)=O | inactive | –
13 | OCCN1CCOCC1 | inactive | –
14 | O=NN(CCCl)C(=O)NC1CCCCC1 | inactive | –
15 | O=S(=O)(O)c1ccc2c(N=Nc3ccc(S(=O)(=O)O)c4ccccc34)c(O)c(S(=O)(=O)O)cc2c1 | – | -1.68% [at 8.39 µM] (inactive)
16 | NCCOCCN | inactive | –
17 | Cc1ccc(N)cc1S(=O)(=O)O | inactive | –
18 | O=C1OCCO1 | inactive | –
19 | CCCCCCCCCCCCCCCCCCOCCO | – | -1.49% [at 18.9 µM] (inactive)
20 | O=C(NCN1CCOCC1)c1cnccn1 | inactive | –

Row | Structure (SMILES) | Potency | activity change, negative = inhibition
21 | CC(C)C[C@@H]1[C@H](c2ccccc2)OC(=O)N1CCCN1CCCCCC1 | inactive | –
22 | OC[C@H]1O[C@@H](O[C@@H]2[C@@H](CO)O[C@](O)(CO)[C@H]2O)[C@H](O)[C@@H](O)[C@H]1O | inactive | –
23 | N#Cc1ccccc1O | inactive | –
24 | Cc1ncc([N+](=O)[O-])n1CC(C)O (stereo not given) | inactive | –
25 | CCCCCCCCCOC(=O)CCCCC(=O)OCCCCCCC | inactive | –
26 | CC(C)(C)NC[C@H](O)COc1cccc2c1CCCC2=O | inactive | –
27 | CCCCCCCCCCCCCCC(=O)NC(CO)CCCCCCCCCCCCCC (stereo not given) | inactive | –
28 | CCNC(=O)NCc1cccc(Cl)c1 | inactive | –
29 | CCCCOC(=O)[C@H](C)O | inactive | –
30 | Cn1nnc2c(C(N)=O)ncn2c1=O | inactive | –
31 | c1ccc2c(CC3=NCCN3)cccc2c1 | inactive | –
32 | C=Cc1ccc(C(C)(C)C)cc1 | inactive | –
33 | CC(C)C1OCCN1CCOC(=O)NCCCCCCNC(=O)OCCN1CCOC1C(C)C (stereo not given) | inactive | –
34 | CN(C)CCCCl | inactive | –
35 | COC(C)(OC)OC | inactive | –
36 | COC(=O)c1ccccc1C(=O)O | inactive | –
37 | O=Cc1cc2ccccc2o1 | inactive | –
38 | CO[Si](CCCn1c(=O)n(CCC[Si](OC)(OC)OC)c(=O)n(CCC[Si](OC)(OC)OC)c1=O)(OC)OC | inactive | –
39 | CCC(=O)CC | inactive | –
40 | COc1cc2c(cc1OC)C(=O)C(CC1CCN(Cc3ccccc3)CC1)C2 (stereo not given) | inactive | –
